High-throughput results as filed in PubChem.
CYP2C19 inhib: human CYP2C19 inhibition | P33261 | CYP2C19 Supersomes, luciferin-H EGE luminescence, 30 min | inhibition, % at 5 µM | actives 21% (n = 96,000) | AID 778;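 active = CYP2C19 inhibition above a set limit at 5 µM in the primary screen, cut at about 50% in these data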;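 also: plate controls were negative control wells for no effect and 2.5 mM tranylcypromine positive control for full effect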
CYP2C19 act: activators of human cytochrome P450 2C19 | P33261 | recombinant CYP2C19, luciferin-H EGE luminescence; hits give high values; 0 = fully inhibited enzyme, 1 = untreated enzyme | activation factor at 5 µM | 96,000 tested, under 10 active | AID 1025;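 active = activation factor of at least 2 at 5 µM in the primary screen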;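 also: 0 = wells with 2.5 mM tranylcypromine and 1 = vehicle-only wells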
CYP2C9 activ: CYP2C9 (human) activation | actives 1.4% (n = 96,000) | AID 1024 | P11712 | recombinant CYP2C9, luciferin-H conversion, luminescence; hits give high values; factor 1 = untreated enzyme, 0 = blocked | activation factor at 5 µM;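 active = activation factor of 2 or more for CYP2C9 at a 5 µM dose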;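 also: 0 = sulfaphenazole-blocked wells and 1 = vehicle-only wells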
Mac1 fbg inh: CD11b/CD18-fibrinogen binding inhibition. P05107+P11215. K562 CD11b/CD18 adhesion to fibrinogen, ATPlite luminescence; Mn2+ added to activate the integrin. inhibition, % at 10 µM. actives 0.54% (n = 93,000);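 active = primary inhibition of 50% or more at 10 µM, then 40% or more on retest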
CYP2C9 inhib: blocks human cytochrome P450 2C9; AID 777; actives 20% (n = 96,000); P11712; CYP2C9 Supersomes, luciferin-H conversion, luminescence; inhibition, % at 5 µM;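 active = blocking of liver enzyme CYP2C9 beyond about 50% at 5 µM, limit read from the data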
Mac1 fbg enh: enhancers of human CD11b/CD18 binding to fibrinogen; AID 1499; K562 CD11b/CD18 adhesion to fibrinogen, ATPlite luminescence; actives 0.07% (n = 93,000); activation, % at 10 µM;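 active = 10 µM primary screen giving 50% or more activity, confirmed by 40% or more on retest at that dose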
An asterisk follows results filed as active; nt = not tested or not shown. An excerpt weighted towards active compounds, which were near 28% of everything screened.

SMILES | CYP2C19 inhib | CYP2C19 act | CYP2C9 activ | Mac1 fbg inh | CYP2C9 inhib | Mac1 fbg enh
COCCn1c(-c2ccccc2)cnc1SCC(=O)Nc1cccc2ccccc12 | nt | nt | nt | 12 | nt | 3
CC(C)NS(=O)(=O)c1cccc2nsnc12 | -1 | 1 | 1.1 | -4 | -10 | 1
O=C(CSC1=NCCN1)C1COc2ccccc2O1 (stereo not drawn) | 61* | 0.4 | 0.3 | -15 | 67* | -2
COc1cccc(CNS(=O)(=O)c2cn(C)cn2)c1 | 18 | 0.8 | 0.9 | -11 | 5 | 1
O=C(Oc1ccc(Cl)c2cccnc12)c1ccco1 | 53* | 0.5 | 0.8 | 1 | 24 | -5
O=C(COC(=O)c1ccccc1OCc1ccccc1Cl)NC1CC1 | 53* | 0.5 | 0.5 | nt | 45 | nt
CCC(=O)c1ccc(N2CCN(C(=O)COc3ccc(F)cc3)CC2)c(F)c1 | 34 | 0.7 | 0.7 | 6 | 28 | -5
C=C(C)CN1C(=O)C(O)(CC(=O)c2ccc3c(c2)OCCO3)c2ccccc21 (stereo not drawn) | 82* | 0.2 | 0.6 | -17 | 40 | 4
COc1ccc(C(=O)Nn2c(SCC(=O)NC3CCCCC3)nc3ccccc3c2=O)cc1 | 14 | 0.9 | 0.7 | -30 | 31 | 2
O=C(COC(=O)c1ccco1)NCc1cccs1 | 38 | 0.6 | 0.9 | -13 | 6 | 1
Cc1ccc(NC(=O)CN(C)S(=O)(=O)c2cccc3nsnc23)cc1 | 28 | 0.7 | 0.2 | -3 | 77* | 0
CCN(Cc1ccccc1)C(=O)Cn1cc2c(n1)CCCC2 | 23 | 0.8 | 1 | 4 | 1 | 1
CC(=O)c1ccc(NC(=O)CSCC(=O)Nc2ccc3ccccc3c2)cc1 | 15 | 0.8 | 0.5 | 1 | 55* | -5
O=C1/C(=N/n2cnnc2)c2ccccc2N1Cc1ccccc1 | 63* | 0.4 | 0.7 | nt | 26 | nt
O=C1CCC2(C(=O)O)Sc3ccccc3N12 (stereo not drawn) | -28 | 1.3 | 1.3 | 8 | -34 | -5
N#C/C(=C\c1cn[nH]c1-c1ccc(Cl)cc1)C(=O)NCc1ccccc1 | 88* | 0.1 | 0.1 | 11 | 88* | -4
O=C(Nc1ccccc1)c1nnn(Cc2ccccc2)c1NC(=O)C(F)(F)F | 57* | 0.4 | 0.1 | 7 | 86* | 0
c1ccc(COc2cccc(CN3CCN(c4ccccn4)CC3)c2)cc1 | 44 | 0.6 | 0.3 | 38 | 70* | -7
CC(Nc1nc(N2CCCCC2)nc2ccccc12)c1ccccc1 (stereo not drawn) | 35 | 0.6 | 0.6 | -29 | 41 | -2
COc1ccccc1N1CCN(C(=O)COc2ccc(Cl)cc2)CC1 | 80* | 0.2 | 0.5 | -17 | 52* | 1
CCCc1cc(C(=O)Nc2ccccc2C(=O)OC)no1 | 20 | 0.8 | 2.2* | -4 | -117 | 1
Cc1ccccc1C(=O)NCc1nnc(SCC(=O)N2CCN(c3ccccc3)CC2)n1C | 12 | 0.9 | 1 | -8 | 1 | -6
O=C(Cn1c(=O)sc2ccccc21)NCc1ccccn1 | 33 | 0.7 | 1.6 | -1 | -58 | 0
COc1cc2c(=O)n(-c3ccc(C)cc3)c(=O)n(CC(=O)c3ccc4c(c3)OCO4)c2cc1OC | 4 | 1 | 1 | -54 | 2 | 3
O=C(CSc1nc2ccccc2c(=O)n1Cc1ccccc1)NCc1ccco1 | 9 | 0.9 | 1 | nt | 0 | nt
SMILES | CYP2C19 inhib | CYP2C19 act | CYP2C9 activ | Mac1 fbg inh | CYP2C9 inhib | Mac1 fbg enh
Cc1cc(C(F)F)n2ncc(C(=O)NCCc3ccccc3Cl)c2n1 | 74* | 0.3 | 0.9 | 8 | 10 | -1
CC1CCN(Cc2ccc(-c3nn[nH]n3)cc2)CC1 | -11 | 1.1 | 1.2 | -15 | -24 | 4
CCc1ccc(C(=O)Cn2ncc(Cl)c(Cl)c2=O)cc1 | 10 | 0.9 | 0.9 | -8 | 5 | -1
Fc1ccccc1NC(=S)NCCc1ccccc1 | 80* | 0.2 | 0.7 | nt | 27 | nt
CCOC(=O)c1sc(NC(=O)/C=C/c2cnn(CC)c2C)c(C(=O)OCC)c1C | 9 | 0.9 | 0.7 | -1 | 31 | 7
Cc1nn(Cc2cccc(F)c2)c(C)c1NC(=O)c1c([N+](=O)[O-])c(C)nn1C | 76* | 0.2 | 0.4 | -7 | 62* | -2
CCCOc1ccc2ccccc2c1/C=N/n1cnnc1 | 60* | 0.4 | 0.4 | -4 | 57* | 3
